Measured values published in the supplement of paper PMC6555819.

Assays:
Experiment in all cases: PBM binding z-score (relative to random genomic background probes); higher = stronger binding; sequences stand for … in GC…GCGATTGACAGCGTAGAATGAAGG
[1] = system: FXR:RXRa (NR concentration 270 nM, RXRa partner concentration 90 nM)
How it was run: (§1)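 Binding buffer was PBS pH 7.4 with 2% milk, 0.02% Triton X-100, 1 mM DTT, 0.2 mg/mL BSA and 0.4 mg/ml salmon testes DNA. In it, ligand-free nuclear receptor dimers were incubated 1 h on custom Agilent 4×180K protein-binding microarrays carrying double-stranded probes. Antibodies against each partner (one per run) detected binding, and z-scores were calculated against random background probes after regression normalization of scanned fluorescence.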

[2] = system: LXRa:RXRa (NR concentration 270 nM, RXRa partner concentration 90 nM)
How it was run: as §1

[3] = system: LXRa homodimer (NR concentration 270 nM)
How it was run: as §1

[4] = system: LXRb:RXRa (NR concentration 270 nM, RXRa partner concentration 90 nM)
How it was run: as §1

[5] = system: LXRb homodimer (NR concentration 270 nM)
How it was run: as §1

[6] = system: PPARa:RXRa (NR concentration 270 nM, RXRa partner concentration 90 nM)
How it was run: as §1

[7] = system: PPARg:RXRa (NR concentration 180 nM, RXRa partner concentration 90 nM)
How it was run: as §1

[8] = system: PPARg:RXRa 270nM:90nM, anti-RXR (NR concentration 270 nM, RXRa partner concentration 90 nM)
How it was run: as §1

[9] = system: PPARg:RXRa 30nM:10nM, anti-RXR (NR concentration 30 nM, RXRa partner concentration 10 nM)
How it was run: as §1

[10] = system: PPARg:RXRa 90nM:30nM, anti-RXR (NR concentration 90 nM, RXRa partner concentration 30 nM)
How it was run: as §1

Row | Sequence | PBM binding z-score [1] | PBM binding z-score [2] | PBM binding z-score [3] | PBM binding z-score [4] | PBM binding z-score [5] | PBM binding z-score [6] | PBM binding z-score [7] | PBM binding z-score [8] | PBM binding z-score [9] | PBM binding z-score [10]
1 | TCTGCTAGGTCAGTTGGTCATCTAACGAGCTGCC | 1.16 | 0.727 | -0.519 | 0.51 | 0.317 | 1.66 | 0.954 | 2.16 | 1.52 | 2.1
2 | CGAACGTGGGCATGAGTTGATAGCAAATGCCGAT | -0.892 | -0.876 | -1.04 | -0.998 | -1.27 | -1.82 | 0.51 | -0.55 | -0.697 | -0.428
3 | GGAACGAGGGCAAGTTGACAGCAGAGTTTGATGG | 0.854 | 0.43 | -0.472 | 0.324 | -0.45 | 1.69 | 1.15 | 1.35 | 0.346 | 0.686
4 | CTTACTGGGCCACGAAAGGTCATTGATTCAGTGA | 5.51 | 6.24 | 4.47 | 5.13 | 0.827 | 5.66 | 6.99 | 6.33 | 4.14 | 5.7
5 | ACAGACAGGTGATGAAGGTCACTCAGGCTATCAT | 1.77 | 2.17 | 0.813 | 1.96 | 0.00655 | 2.75 | 1.62 | 1.8 | 0.565 | 1.21
6 | GTACCAAGGTGAATAGGTCGTCGATGAGTAGGCG | 0.785 | 0.833 | -0.158 | 0.527 | -0.663 | 2.45 | 1.5 | 1.81 | 0.196 | 1.18
7 | TCTCGGAGGACACGACAGGTCAGAGCTCGACATC | 1.13 | 1.51 | 0.823 | 0.827 | -0.505 | 1.4 | 0.559 | 1.1 | 2.11 | 1.5
8 | TAATATAGGTAAACAGGTGAAAGTCCGTAAGTTA | 0.323 | 0.622 | 0.406 | 0.745 | 0.296 | 3.34 | 5.42 | 4.89 | 2.54 | 4.16
9 | ATCTCTAGGTAAGACTCAGTACAGTGAAGAACGC | 0.589 | 0.377 | 0.528 | 0.101 | 0.88 | 0.1 | 0.293 | -0.0568 | 0.341 | 0.016
10 | ACTAGCAGGCAAAGTTTGGGTCACTCAAACAAAG | 0.0773 | 0.185 | -0.475 | 0.807 | -0.762 | 1.33 | -0.0441 | 0.288 | -0.32 | 0.224
11 | TGAAGGAGGTTAAAGATCAGGGAACGTGGCGTCG | 2.43 | 2.05 | 0.112 | 1.62 | 0.187 | 3.67 | 4.96 | 5.81 | 4.55 | 6.03
12 | CCTAGCAGGCTAATCTGGGTCACTCAAGGCTTGA | 0.577 | 3.74 | 0.0725 | 1.2 | -0.635 | 3.14 | 2.13 | 2.31 | 0.292 | 1.49
13 | CCTCGGAGGACAACAGGAGGTCAGATCTGCCAGA | 1.11 | 2.26 | 2.76 | 1.83 | -0.568 | 1.91 | 0.67 | 0.241 | -0.484 | -0.22
